Test [1] deals with T1, Serine/threonine-protein kinase D2 (Homo sapiens) (UniProt Q9BZL6).
T1 sequence (whole entry): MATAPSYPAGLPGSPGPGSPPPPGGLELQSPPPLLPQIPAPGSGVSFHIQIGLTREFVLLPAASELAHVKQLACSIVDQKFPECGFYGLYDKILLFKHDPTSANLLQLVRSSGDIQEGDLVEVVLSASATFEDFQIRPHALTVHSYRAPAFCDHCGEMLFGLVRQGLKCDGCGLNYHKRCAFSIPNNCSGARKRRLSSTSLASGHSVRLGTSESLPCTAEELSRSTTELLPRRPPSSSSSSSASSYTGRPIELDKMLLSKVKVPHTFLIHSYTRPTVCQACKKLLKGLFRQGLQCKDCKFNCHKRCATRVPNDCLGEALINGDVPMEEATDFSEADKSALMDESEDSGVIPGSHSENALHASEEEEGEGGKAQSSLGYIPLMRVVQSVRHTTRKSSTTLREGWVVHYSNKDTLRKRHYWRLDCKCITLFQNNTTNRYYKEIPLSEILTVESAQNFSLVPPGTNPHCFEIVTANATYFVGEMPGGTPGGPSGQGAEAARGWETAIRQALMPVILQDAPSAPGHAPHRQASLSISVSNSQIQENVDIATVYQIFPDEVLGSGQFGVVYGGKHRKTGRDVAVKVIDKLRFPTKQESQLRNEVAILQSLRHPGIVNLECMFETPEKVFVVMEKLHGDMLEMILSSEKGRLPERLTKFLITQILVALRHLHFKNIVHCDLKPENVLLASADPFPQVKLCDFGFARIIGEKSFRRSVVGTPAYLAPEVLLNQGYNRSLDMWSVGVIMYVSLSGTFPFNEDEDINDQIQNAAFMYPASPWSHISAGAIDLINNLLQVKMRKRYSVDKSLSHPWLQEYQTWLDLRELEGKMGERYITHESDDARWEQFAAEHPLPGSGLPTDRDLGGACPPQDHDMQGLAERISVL
The conditions noted are these: at 1 µM.

The target in test [2] is T2, Serine/threonine-protein kinase D3 (Homo sapiens) (UniProt O94806).
T2 sequence (whole entry): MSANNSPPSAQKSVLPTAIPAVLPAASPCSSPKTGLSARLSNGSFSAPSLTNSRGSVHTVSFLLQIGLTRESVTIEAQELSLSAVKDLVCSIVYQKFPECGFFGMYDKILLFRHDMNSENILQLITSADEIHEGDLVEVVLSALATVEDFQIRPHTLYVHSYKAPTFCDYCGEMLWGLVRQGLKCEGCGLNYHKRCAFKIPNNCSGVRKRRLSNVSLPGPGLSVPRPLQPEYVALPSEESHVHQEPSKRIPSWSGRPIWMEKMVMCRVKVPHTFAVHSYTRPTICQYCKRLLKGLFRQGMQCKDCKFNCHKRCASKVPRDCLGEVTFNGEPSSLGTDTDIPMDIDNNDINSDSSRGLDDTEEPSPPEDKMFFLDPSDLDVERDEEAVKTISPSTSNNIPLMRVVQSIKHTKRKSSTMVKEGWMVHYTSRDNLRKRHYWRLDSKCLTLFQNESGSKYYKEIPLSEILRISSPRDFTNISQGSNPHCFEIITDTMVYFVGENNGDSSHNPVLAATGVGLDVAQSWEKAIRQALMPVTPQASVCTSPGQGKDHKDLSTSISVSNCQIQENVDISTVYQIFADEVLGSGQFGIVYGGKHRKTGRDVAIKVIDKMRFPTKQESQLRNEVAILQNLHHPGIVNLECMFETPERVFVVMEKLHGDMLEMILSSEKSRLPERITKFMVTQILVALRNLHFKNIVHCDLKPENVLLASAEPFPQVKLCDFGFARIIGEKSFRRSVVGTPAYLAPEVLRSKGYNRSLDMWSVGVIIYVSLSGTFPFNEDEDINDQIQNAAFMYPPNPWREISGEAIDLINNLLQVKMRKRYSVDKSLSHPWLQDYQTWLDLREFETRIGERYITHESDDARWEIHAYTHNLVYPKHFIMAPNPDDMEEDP
The conditions noted are these: at 0.1 µM.

The target of test [3] is T2, Serine/threonine-protein kinase D3 (Homo sapiens). The conditions noted are these: at 1 µM.
Test [4] has as its target T3, cGMP-dependent protein kinase 1 (Homo sapiens) (UniProt Q13976).
T3 sequence (whole entry): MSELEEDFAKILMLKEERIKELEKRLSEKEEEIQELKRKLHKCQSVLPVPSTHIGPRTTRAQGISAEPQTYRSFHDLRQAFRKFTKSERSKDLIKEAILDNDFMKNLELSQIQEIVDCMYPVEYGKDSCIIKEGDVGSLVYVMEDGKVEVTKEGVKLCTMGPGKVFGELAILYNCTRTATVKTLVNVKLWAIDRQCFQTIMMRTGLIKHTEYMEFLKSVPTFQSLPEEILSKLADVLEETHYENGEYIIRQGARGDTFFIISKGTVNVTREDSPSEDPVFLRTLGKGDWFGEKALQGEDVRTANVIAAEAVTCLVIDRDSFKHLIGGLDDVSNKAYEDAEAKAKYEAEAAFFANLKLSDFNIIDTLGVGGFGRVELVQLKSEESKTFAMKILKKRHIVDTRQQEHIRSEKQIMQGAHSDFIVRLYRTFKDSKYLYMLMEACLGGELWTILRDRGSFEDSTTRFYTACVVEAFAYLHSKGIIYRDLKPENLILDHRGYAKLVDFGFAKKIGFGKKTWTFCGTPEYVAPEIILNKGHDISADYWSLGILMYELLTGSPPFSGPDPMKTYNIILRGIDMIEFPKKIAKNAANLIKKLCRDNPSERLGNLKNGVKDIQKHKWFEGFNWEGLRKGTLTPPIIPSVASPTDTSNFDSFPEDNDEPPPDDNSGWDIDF
The conditions noted are these: at 0.1 µM.

Test [5] concerns the target T3, cGMP-dependent protein kinase 1 (Homo sapiens). The conditions noted are these: at 1 µM.
Test [6] deals with T4, cGMP-dependent protein kinase 2 (Homo sapiens) (UniProt Q13237).
T4 sequence (whole entry): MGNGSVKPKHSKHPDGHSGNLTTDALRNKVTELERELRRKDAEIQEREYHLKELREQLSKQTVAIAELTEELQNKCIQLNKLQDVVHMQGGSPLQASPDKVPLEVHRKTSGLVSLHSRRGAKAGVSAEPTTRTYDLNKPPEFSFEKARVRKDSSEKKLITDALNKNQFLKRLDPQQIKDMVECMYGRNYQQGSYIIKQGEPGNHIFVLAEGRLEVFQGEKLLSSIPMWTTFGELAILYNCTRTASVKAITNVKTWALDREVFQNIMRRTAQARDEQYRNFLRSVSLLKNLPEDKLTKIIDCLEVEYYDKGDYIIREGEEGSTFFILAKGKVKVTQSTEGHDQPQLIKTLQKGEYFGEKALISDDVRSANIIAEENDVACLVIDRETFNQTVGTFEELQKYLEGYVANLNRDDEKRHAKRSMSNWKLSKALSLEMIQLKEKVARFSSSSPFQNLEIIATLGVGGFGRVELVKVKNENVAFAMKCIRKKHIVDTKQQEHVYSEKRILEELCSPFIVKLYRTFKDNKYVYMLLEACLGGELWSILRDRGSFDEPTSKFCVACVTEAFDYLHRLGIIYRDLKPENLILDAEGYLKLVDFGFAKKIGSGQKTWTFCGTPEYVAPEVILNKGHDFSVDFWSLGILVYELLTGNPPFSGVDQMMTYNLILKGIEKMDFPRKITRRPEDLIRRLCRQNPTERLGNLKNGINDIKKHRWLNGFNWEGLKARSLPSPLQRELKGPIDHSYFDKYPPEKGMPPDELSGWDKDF
To be noted: at 0.1 µM.

Test [7] deals with T4, cGMP-dependent protein kinase 2 (Homo sapiens). The conditions noted are these: at 1 µM.
The target in test [8] is T5, cAMP-dependent protein kinase catalytic subunit PRKX (Homo sapiens) (UniProt P51817).
T5 sequence (whole entry): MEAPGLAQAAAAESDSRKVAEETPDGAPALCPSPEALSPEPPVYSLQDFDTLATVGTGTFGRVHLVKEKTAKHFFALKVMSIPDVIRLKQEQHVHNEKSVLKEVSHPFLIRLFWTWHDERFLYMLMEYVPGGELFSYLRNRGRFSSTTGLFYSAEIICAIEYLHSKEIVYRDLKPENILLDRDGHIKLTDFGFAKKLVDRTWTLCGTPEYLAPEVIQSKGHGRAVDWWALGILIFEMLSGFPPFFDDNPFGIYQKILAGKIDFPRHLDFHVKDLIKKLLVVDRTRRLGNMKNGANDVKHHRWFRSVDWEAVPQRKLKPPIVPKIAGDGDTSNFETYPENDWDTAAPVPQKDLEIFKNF
The conditions noted are these: at 0.1 µM.

Test [9] deals with T5, cAMP-dependent protein kinase catalytic subunit PRKX (Homo sapiens). The conditions noted are these: at 1 µM.
For test [10], the target named is Rho-associated protein kinase 1 (Homo sapiens) (UniProt Q13464). The conditions noted are these: at 0.1 µM.
For test [11] the target is unchanged. The conditions noted are these: at 1 µM.
Test [12] addresses Rho-associated protein kinase 2 (Homo sapiens) (UniProt O75116). The conditions noted are these: at 0.1 µM.
The target is the same in test [13]. The conditions noted are these: at 1 µM.
Test [14] addresses Ribosomal protein S6 kinase alpha-1 (Homo sapiens) (UniProt Q15418). The conditions noted are these: at 0.1 µM.
Test [15] shares this target. To be noted: at 1 µM.
The target in test [16] is Ribosomal protein S6 kinase alpha-3 (Homo sapiens) (UniProt P51812). The conditions noted are these: at 0.1 µM.
The target is the same in test [17]. The conditions noted are these: at 1 µM.
Test [18] deals with Ribosomal protein S6 kinase alpha-2 (Homo sapiens) (UniProt Q15349). The conditions noted are these: at 0.1 µM.
Test [19] shares this target. To be noted: at 1 µM.
Test [20] deals with Ribosomal protein S6 kinase alpha-6 (Homo sapiens) (UniProt Q9UK32). The conditions noted are these: at 0.1 µM.

Among the data in ChEMBL document CHEMBL1961873, “Compounds: GSK PKIS; Assays: Nanosyn kinase panel” (2012) are inhibition values, retold here.

SMILES strings stand for the structures.

Sequence of Ribosomal protein S6 kinase alpha-1 (Homo sapiens) (Q15418 whole entry): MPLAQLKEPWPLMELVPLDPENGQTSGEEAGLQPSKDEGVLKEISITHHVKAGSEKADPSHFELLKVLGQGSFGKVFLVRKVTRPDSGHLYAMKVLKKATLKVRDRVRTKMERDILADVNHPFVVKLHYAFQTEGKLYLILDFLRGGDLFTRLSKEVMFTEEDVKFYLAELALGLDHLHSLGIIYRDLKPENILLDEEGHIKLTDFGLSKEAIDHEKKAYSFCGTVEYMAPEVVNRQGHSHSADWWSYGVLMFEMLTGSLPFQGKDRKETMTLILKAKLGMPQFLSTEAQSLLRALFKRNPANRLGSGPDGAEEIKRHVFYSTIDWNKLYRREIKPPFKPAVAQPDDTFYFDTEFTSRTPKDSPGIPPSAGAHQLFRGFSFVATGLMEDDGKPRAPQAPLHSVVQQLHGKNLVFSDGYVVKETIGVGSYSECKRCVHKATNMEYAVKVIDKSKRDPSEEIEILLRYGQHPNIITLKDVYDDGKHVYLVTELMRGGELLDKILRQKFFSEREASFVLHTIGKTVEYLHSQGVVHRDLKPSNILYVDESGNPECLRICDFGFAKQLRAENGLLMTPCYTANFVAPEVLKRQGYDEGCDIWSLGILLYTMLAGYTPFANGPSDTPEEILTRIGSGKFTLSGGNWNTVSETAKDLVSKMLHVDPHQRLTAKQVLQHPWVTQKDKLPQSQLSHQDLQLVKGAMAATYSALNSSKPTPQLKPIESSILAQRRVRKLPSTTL
Sequence of Rho-associated protein kinase 2 (Homo sapiens) (O75116 whole entry, looked up): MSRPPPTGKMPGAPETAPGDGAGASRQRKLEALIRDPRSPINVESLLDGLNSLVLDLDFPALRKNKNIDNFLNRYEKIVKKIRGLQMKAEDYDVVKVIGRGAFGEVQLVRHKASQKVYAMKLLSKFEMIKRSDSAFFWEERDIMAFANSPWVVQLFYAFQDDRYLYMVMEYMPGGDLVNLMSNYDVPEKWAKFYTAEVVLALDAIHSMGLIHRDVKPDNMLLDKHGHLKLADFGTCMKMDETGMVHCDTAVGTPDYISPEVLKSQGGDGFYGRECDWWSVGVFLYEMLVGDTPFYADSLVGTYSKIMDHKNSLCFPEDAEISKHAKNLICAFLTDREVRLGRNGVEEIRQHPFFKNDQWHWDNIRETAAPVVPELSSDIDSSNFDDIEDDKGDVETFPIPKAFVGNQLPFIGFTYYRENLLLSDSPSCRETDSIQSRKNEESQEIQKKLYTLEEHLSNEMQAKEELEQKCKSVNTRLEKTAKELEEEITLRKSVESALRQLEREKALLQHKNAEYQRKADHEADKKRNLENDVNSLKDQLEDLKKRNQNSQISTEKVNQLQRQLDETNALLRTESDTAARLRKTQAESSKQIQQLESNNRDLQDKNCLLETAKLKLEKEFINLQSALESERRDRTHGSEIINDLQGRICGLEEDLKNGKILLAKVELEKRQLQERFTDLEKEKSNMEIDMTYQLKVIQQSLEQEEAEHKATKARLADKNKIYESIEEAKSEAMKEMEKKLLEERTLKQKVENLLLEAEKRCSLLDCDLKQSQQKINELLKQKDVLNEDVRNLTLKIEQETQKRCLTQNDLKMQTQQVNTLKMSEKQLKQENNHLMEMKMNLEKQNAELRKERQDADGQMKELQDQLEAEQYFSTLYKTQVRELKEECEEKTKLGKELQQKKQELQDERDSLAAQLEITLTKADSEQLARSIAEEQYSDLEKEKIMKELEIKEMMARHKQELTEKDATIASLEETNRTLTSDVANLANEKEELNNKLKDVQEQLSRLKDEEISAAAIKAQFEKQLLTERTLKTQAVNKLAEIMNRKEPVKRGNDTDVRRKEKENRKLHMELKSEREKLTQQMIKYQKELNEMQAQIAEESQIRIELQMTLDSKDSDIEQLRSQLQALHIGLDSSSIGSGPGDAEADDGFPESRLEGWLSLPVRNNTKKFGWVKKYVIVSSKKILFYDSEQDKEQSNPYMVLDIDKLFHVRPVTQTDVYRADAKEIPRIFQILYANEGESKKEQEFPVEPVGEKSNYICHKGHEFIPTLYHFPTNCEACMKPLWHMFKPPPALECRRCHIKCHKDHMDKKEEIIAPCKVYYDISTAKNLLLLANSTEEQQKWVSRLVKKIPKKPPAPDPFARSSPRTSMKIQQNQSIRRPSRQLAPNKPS
Sequence of Ribosomal protein S6 kinase alpha-3 (Homo sapiens) (P51812 whole entry): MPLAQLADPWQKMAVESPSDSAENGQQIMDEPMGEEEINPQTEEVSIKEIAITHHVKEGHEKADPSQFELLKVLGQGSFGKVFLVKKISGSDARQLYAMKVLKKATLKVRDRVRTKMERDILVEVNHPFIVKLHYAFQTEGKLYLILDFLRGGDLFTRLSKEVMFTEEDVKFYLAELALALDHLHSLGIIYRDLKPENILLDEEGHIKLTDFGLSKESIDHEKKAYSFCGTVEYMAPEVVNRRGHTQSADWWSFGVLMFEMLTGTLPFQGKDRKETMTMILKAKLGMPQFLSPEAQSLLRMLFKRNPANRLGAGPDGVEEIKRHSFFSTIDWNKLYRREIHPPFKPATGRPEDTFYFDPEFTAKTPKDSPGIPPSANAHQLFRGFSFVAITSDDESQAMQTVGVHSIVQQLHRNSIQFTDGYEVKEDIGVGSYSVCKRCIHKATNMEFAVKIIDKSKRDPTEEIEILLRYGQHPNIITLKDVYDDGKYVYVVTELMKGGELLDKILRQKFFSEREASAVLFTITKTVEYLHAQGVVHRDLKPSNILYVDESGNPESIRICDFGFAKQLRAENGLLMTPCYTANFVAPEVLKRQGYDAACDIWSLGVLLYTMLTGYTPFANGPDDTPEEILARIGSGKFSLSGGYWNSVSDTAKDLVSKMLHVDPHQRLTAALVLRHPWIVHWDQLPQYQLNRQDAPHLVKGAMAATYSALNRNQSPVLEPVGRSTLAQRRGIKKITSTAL
Sequence of Ribosomal protein S6 kinase alpha-2 (Homo sapiens) (Q15349 whole entry): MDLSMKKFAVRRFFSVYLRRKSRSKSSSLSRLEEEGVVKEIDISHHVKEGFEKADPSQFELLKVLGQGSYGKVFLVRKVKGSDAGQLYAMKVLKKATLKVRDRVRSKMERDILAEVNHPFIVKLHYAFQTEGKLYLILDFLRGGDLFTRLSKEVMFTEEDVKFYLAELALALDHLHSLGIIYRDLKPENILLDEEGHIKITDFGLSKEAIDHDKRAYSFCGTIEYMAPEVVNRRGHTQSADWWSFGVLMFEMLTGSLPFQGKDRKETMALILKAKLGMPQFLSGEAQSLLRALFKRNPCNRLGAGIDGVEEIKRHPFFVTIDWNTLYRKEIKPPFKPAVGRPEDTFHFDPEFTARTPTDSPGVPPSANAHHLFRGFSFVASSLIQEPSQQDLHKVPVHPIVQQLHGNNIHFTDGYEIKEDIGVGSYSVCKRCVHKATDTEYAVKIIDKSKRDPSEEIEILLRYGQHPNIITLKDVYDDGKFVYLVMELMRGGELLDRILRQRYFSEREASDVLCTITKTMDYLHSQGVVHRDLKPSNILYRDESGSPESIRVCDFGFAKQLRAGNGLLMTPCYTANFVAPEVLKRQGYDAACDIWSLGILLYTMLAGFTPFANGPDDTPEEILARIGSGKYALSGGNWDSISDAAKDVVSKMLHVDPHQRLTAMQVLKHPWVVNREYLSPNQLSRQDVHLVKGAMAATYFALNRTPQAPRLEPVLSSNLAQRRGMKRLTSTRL
Sequence of Rho-associated protein kinase 1 (Homo sapiens) (Q13464 2-1354 limits assumed): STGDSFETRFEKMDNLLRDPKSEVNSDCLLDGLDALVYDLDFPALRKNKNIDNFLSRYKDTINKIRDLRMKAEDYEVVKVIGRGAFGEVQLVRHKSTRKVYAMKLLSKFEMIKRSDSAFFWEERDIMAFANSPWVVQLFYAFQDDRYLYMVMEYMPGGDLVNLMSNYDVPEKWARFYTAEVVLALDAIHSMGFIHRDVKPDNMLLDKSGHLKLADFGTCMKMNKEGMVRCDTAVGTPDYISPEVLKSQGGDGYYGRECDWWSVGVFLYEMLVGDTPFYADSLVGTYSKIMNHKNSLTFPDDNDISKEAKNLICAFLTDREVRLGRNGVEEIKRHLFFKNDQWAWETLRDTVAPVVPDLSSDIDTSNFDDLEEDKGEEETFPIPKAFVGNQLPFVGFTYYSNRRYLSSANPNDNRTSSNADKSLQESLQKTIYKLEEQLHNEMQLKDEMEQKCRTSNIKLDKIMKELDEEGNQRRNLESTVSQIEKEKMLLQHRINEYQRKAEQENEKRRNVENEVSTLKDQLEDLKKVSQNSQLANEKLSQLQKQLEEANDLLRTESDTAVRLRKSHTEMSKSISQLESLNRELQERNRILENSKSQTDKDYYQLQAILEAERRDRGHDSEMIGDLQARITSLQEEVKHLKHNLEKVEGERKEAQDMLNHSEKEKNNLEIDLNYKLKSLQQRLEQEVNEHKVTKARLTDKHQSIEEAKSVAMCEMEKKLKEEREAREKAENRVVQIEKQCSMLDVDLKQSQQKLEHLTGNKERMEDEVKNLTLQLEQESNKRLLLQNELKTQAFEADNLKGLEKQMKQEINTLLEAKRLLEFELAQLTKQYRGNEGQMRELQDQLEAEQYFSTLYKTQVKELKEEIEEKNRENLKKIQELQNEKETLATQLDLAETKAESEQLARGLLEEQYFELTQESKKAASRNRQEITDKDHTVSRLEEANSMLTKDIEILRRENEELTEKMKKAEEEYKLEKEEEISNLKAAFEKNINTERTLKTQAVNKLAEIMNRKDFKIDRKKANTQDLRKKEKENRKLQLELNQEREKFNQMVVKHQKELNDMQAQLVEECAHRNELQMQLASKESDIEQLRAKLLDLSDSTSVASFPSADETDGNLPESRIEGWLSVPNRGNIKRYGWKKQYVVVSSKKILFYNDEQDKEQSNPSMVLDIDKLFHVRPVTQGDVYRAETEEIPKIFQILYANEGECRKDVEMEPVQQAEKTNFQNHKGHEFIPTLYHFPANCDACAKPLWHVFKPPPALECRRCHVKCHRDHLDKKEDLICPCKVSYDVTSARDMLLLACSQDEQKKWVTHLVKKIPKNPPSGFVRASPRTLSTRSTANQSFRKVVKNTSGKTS

As for `O=C(Nc1n[nH]c2nc(-c3ccco3)c(Br)cc12)C1CC1`, the inhibition in [1] is 5.03%; in test [2], 3.1%; in test [3], 4.81%; in [4], 2.39%; in test [5], 3.36%; in [6], 1.15%. Further, the inhibition in test [7] is 1.85%; in test [8], 1.8%; in [9] it was -0.27%; in test [10] it was 0.16%; in test [11] it was 0.97%; in test [12], 0.99%. Moreover, the inhibition was -0.88% in [13]; 1.12% in [14]; -0.1% in test [15]; 0.52% in [16]; -0.3% in [17]; 1.97% in [18]. Also, the inhibition is 2.85% in test [19] and 0.15% in test [20].
Turning to `CCn1c(-c2nonc2N)nc2cnc(Oc3cccc(NC(=O)c4ccc(OCCN5CCOCC5)cc4)c3)cc21`, the inhibition in test [1] amounted to 4.52%; in [2], 2.2%; in test [3], 2.69%; in test [4], 60.5%; in test [5] it was 76.6%; in [6], 27.3%. The inhibition in test [7] stood at 66.3%; in test [8], 18.6%; in test [9], 63.1%; in test [12], 90%; in test [13] it was 90.5%; in [14], 26.1%. Besides, the inhibition in test [15] was 70.6%; in [16] it was 12.2%; in test [17], 54.6%; in [18] it was 15.6%; in test [19] it was 61%; in test [20] it was 2.18%.
As to `COc1cc2ncn(-c3cc(O[C@H](C)c4ccccc4Cl)c(C(N)=O)s3)c2cc1OC`, the inhibition turned out to be 4.06% in test [1]; 2.93% in test [2]; 2.62% in test [3]; 3.62% in test [4]; 4.56% in test [5]; 3.5% in [6]. Also, the inhibition in test [7] was determined as 5.66%; in test [8] it was 2.91%; in test [10], 1.18%; in test [11] it was 3.85%; in [12], 4.45%; in test [13] it was 13.6%. Further, the inhibition in test [14] came to 3.9%; in [15], 18.7%; in test [16], 3.39%; in test [17], 16.4%; in test [18], 2.9%; in [19] it was 10.6%. In addition, in test [20], the inhibition was found to be 3.57%.
As for `Fc1cccc(COc2ccc(Nc3ncnc4cc(-c5ccc[nH]5)sc34)cc2Cl)c1`, the inhibition in test [1] is -2.9%; in test [2], -1.25%; in test [3], -2.13%; in [4], 3.64%; in test [5], 4.28%; in test [6] it was 2.82%. The inhibition was found to be 2.46% in [7]; 2% in test [8]; 3.5% in test [9]; 0.2% in [10]; 1.71% in test [11]; 1.64% in [12]. Moreover, the inhibition in test [13] was 2.17%; in [14], 2.06%; in test [15] it was 0.75%; in test [16] it was 2.4%; in test [17], 2.56%; in test [18], 1.77%. Also, the results for the inhibition in test [19] and in test [20] were 2.41% and 1.15%, respectively.

What is called inhibition is the relative decrease from the control value, in per cent.
